# PMC12820563, “FoxP3 forms a head-to-head dimer in vivo and stabilizes its multimerization on adjacent microsatellites”
# Whole data set: some 16,000 sequences, median “rpm ratio (pull-down/input)” near 0.94, cut for the highest 2% near 1.7. The full list was thinned out, with the highest values kept by preference.
# Target: T1, MBP-FoxP1dN (Mus musculus, UniProt P58462 326-579)
# T1 sequence: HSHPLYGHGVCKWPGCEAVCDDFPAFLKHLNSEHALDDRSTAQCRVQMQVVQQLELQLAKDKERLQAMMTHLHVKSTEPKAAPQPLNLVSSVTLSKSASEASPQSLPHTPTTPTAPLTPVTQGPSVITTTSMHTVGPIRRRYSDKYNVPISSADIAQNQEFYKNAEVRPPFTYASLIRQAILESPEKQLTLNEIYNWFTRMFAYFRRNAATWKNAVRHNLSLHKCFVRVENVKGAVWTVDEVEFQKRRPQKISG
# Test: PD-seq (MBP pull-down with sequencing); 20 mM Tris-HCl pH 7.5, 100 mM NaCl, 1.5 mM MgCl2, 0.4 uM protein, 0.1 uM dsDNA library, 30 min, room temperature, amylose pull-down; high values mean tight binding
# Settings: protein: recombinant; tags: His6-MBP; chain copies: 2; dsDNA, one strand shown
# Summary of the method: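 His6-MBP-tagged mouse FoxP3 or FoxP1 fragment lacking the N-terminus, expressed in E. coli, was mixed at 0.4 µM with 0.1 µM Klenow-filled double-stranded degenerate DNA library. Incubation was 30 min at room temperature in Tris pH 7.5 buffer with NaCl and MgCl2. Complexes were caught on amylose resin and washed three times; DNA was released with proteinase K, PCR-barcoded and Illumina-sequenced. Binding is reads-per-million enrichment, pull-down over input, with replicates pooled.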
row,Sequence,binding signal
1,GATGATTGTTCTCCCAGCTGATGAATTTGATTTATCGAGTAAACAAATTTTCCTAATCTTTCTGTTCAAGCGCCATCTAC,1.23 RPM ratio (pull-down/input)
2,GATGATTGTTCTCCCAGCTGATGAATTCTGGAGATCGAGTAAACAAATTTTCCTAATCTTTCTGTTCAAGCGCCATCTAC,0.812 RPM ratio (pull-down/input)
3,GATGATTGTTCTCCCAGCTGATGAATTCTTCCAATCGAGTAAACAAATTTTCCTAATCTTTCTGTTCAAGCGCCATCTAC,0.955 RPM ratio (pull-down/input)
4,GATGATTGTTCTCCCAGCTGATGAATTCTTTTGCTCGAGTAAACAAATTTTCCTAATCTTTCTGTTCAAGCGCCATCTAC,0.898 RPM ratio (pull-down/input)
5,GATGATTGTTCTCCCAGCTGATGAATTCAATGAATCGAGTAAACAAATTTTCCTAATCTTTCTGTTCAAGCGCCATCTAC,0.93 RPM ratio (pull-down/input)
6,GATGATTGTTCTCCCAGCTGATGAATTGACGCGGTCGAGTAAACAAATTTTCCTAATCTTTCTGTTCAAGCGCCATCTAC,1.01 RPM ratio (pull-down/input)
7,GATGATTGTTCTCCCAGCTGATGAATTGAGATTTTCGAGTAAACAAATTTTCCTAATCTTTCTGTTCAAGCGCCATCTAC,0.923 RPM ratio (pull-down/input)
8,GATGATTGTTCTCCCAGCTGATGAATTCCCTCGGTCGAGTAAACAAATTTTCCTAATCTTTCTGTTCAAGCGCCATCTAC,0.759 RPM ratio (pull-down/input)
9,GATGATTGTTCTCCCAGCTGATGAATTCTGTATATCGAGTAAACAAATTTTCCTAATCTTTCTGTTCAAGCGCCATCTAC,1.67 RPM ratio (pull-down/input)
10,GATGATTGTTCTCCCAGCTGATGAATTAGCATAGTCGAGTAAACAAATTTTCCTAATCTTTCTGTTCAAGCGCCATCTAC,0.88 RPM ratio (pull-down/input)
11,GATGATTGTTCTCCCAGCTGATGAATTAAACTCCTCGAGTAAACAAATTTTCCTAATCTTTCTGTTCAAGCGCCATCTAC,0.846 RPM ratio (pull-down/input)
12,GATGATTGTTCTCCCAGCTGATGAATTGCGTACGTCGAGTAAACAAATTTTCCTAATCTTTCTGTTCAAGCGCCATCTAC,1.1 RPM ratio (pull-down/input)
13,GATGATTGTTCTCCCAGCTGATGAATTGTCGTATTCGAGTAAACAAATTTTCCTAATCTTTCTGTTCAAGCGCCATCTAC,1.14 RPM ratio (pull-down/input)
14,GATGATTGTTCTCCCAGCTGATGAATTGATGACGTCGAGTAAACAAATTTTCCTAATCTTTCTGTTCAAGCGCCATCTAC,1.06 RPM ratio (pull-down/input)
15,GATGATTGTTCTCCCAGCTGATGAATTGTCTCCATCGAGTAAACAAATTTTCCTAATCTTTCTGTTCAAGCGCCATCTAC,1.11 RPM ratio (pull-down/input)
16,GATGATTGTTCTCCCAGCTGATGAATTAGTGTAATCGAGTAAACAAATTTTCCTAATCTTTCTGTTCAAGCGCCATCTAC,1.54 RPM ratio (pull-down/input)

row,Sequence,binding signal
1,GATGATTGTTCTCCCAGCTGATGAATTCTTTTGGTCGAGTAAACAAATTTTCCTAATCTTTCTGTTCAAGCGCCATCTAC,1 RPM ratio (pull-down/input)
2,GATGATTGTTCTCCCAGCTGATGAATTATGTTGGTCGAGTAAACAAATTTTCCTAATCTTTCTGTTCAAGCGCCATCTAC,1.87 RPM ratio (pull-down/input)
3,GATGATTGTTCTCCCAGCTGATGAATTGTTCCGATCGAGTAAACAAATTTTCCTAATCTTTCTGTTCAAGCGCCATCTAC,1.04 RPM ratio (pull-down/input)
4,GATGATTGTTCTCCCAGCTGATGAATTCTTTGCATCGAGTAAACAAATTTTCCTAATCTTTCTGTTCAAGCGCCATCTAC,1.26 RPM ratio (pull-down/input)
5,GATGATTGTTCTCCCAGCTGATGAATTTTTTAGATCGAGTAAACAAATTTTCCTAATCTTTCTGTTCAAGCGCCATCTAC,0.923 RPM ratio (pull-down/input)
6,GATGATTGTTCTCCCAGCTGATGAATTGTTGACCTCGAGTAAACAAATTTTCCTAATCTTTCTGTTCAAGCGCCATCTAC,1.88 RPM ratio (pull-down/input)
7,GATGATTGTTCTCCCAGCTGATGAATTTGCAACATCGAGTAAACAAATTTTCCTAATCTTTCTGTTCAAGCGCCATCTAC,1.7 RPM ratio (pull-down/input)
8,GATGATTGTTCTCCCAGCTGATGAATTAACGAAGTCGAGTAAACAAATTTTCCTAATCTTTCTGTTCAAGCGCCATCTAC,0.89 RPM ratio (pull-down/input)
9,GATGATTGTTCTCCCAGCTGATGAATTTATTTATTCGAGTAAACAAATTTTCCTAATCTTTCTGTTCAAGCGCCATCTAC,2.17 RPM ratio (pull-down/input)
10,GATGATTGTTCTCCCAGCTGATGAATTGATGACTTCGAGTAAACAAATTTTCCTAATCTTTCTGTTCAAGCGCCATCTAC,0.994 RPM ratio (pull-down/input)
11,GATGATTGTTCTCCCAGCTGATGAATTTCTGTGATCGAGTAAACAAATTTTCCTAATCTTTCTGTTCAAGCGCCATCTAC,1.02 RPM ratio (pull-down/input)
12,GATGATTGTTCTCCCAGCTGATGAATTTCTCTAGTCGAGTAAACAAATTTTCCTAATCTTTCTGTTCAAGCGCCATCTAC,0.844 RPM ratio (pull-down/input)
13,GATGATTGTTCTCCCAGCTGATGAATTTGTTTTGTCGAGTAAACAAATTTTCCTAATCTTTCTGTTCAAGCGCCATCTAC,2.33 RPM ratio (pull-down/input)
14,GATGATTGTTCTCCCAGCTGATGAATTGGTGTTATCGAGTAAACAAATTTTCCTAATCTTTCTGTTCAAGCGCCATCTAC,1.9 RPM ratio (pull-down/input)
15,GATGATTGTTCTCCCAGCTGATGAATTCTGTTTGTCGAGTAAACAAATTTTCCTAATCTTTCTGTTCAAGCGCCATCTAC,2.36 RPM ratio (pull-down/input)
16,GATGATTGTTCTCCCAGCTGATGAATTCCTTGTTTCGAGTAAACAAATTTTCCTAATCTTTCTGTTCAAGCGCCATCTAC,0.969 RPM ratio (pull-down/input)
